Source: PubChem BioAssay
Rows were chosen to be rich in hits. Some 1.4% of all compounds tested hit in one or more screens of this group.
APOBEC3A inh: human APOBEC3A DNA deaminase inhibition; inhibition, % at 20 µM; recombinant A3A, FAM/TAMRA ssDNA deamination fluorescence; 330,000 compounds, 0.41% hits; P31941;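 active means at least 40% inhibition at 20 µM here, with at most 30% in a related deaminase screen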
FAS TE block: inhibitors of human fatty acid synthase thioesterase domain; P49327; recombinant FAS-TE, OMFH fluorogenic substrate, fluorescence endpoint; inhibition, % at 15 µM; 360,000 compounds, 0.67% hits; AID 602261;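 active means compounds whose normalised, plate-corrected inhibition of enzyme fluorescence in the single-dose primary screen is 50% or more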
GC-A act: GC-A (human) enzyme activation | P16066 | HEK293 GC-A cells, cGMP TR-FRET, EC30 ANP; 0% at EC30 ANP, 100% saturating ANP | activation, % at 10 µM | 370,000 compounds, 0.14% hits; in the data active means activation above about 40%
GC-B act: GC-B (human) receptor activation | AID 1920062 | HEK293-GC-B cells, CNP EC30, cGMP TR-FRET; 0% at EC30 CNP, 100% saturating CNP | 370,000 compounds, 0.11% hits | activation, % at 10 µM;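 active means activation at 10 µM reaching about 35% in either raw or pattern-adjusted values, limit read from the data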
Target sequence (P20594 whole entry, looked up): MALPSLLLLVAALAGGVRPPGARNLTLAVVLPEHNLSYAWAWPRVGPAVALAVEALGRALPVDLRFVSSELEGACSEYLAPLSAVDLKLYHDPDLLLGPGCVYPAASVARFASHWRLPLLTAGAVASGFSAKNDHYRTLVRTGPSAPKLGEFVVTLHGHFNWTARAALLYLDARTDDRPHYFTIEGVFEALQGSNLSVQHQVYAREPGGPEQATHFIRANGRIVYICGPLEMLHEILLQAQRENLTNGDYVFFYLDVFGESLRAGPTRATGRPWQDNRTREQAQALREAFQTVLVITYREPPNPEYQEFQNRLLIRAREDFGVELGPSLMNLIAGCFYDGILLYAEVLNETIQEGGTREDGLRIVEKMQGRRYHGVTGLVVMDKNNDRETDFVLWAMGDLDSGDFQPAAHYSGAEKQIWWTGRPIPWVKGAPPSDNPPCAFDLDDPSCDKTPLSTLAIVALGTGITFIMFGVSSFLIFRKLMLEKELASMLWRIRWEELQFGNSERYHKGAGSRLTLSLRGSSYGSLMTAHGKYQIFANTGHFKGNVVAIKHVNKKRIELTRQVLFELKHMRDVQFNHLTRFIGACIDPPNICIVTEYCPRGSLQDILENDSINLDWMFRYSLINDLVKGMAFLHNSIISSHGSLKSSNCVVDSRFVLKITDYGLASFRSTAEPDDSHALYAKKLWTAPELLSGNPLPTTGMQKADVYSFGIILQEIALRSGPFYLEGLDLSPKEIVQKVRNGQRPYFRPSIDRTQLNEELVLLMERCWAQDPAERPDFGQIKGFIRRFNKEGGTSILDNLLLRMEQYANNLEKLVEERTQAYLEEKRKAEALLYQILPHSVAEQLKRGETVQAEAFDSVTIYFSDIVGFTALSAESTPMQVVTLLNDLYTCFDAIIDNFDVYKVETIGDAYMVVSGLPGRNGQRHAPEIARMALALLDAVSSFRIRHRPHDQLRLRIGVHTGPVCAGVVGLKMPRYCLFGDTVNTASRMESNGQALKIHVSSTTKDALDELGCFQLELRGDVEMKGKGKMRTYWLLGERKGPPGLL
A3G deaminase: inhibitors of human APOBEC3G DNA deaminase; Q9HC16; recombinant A3G, ssDNA deamination FAM/TAMRA fluorescence; inhibition, % at 20 µM; 330,000 compounds, 0.28% hits; AID 493012;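 active means inhibition of at least 40% at 20 µM, with no more than 30% in the related APOBEC3A deaminase screen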
A3A conf: confirmation of human APOBEC3A DNA deaminase inhibitors; shares compounds with APOBEC3A inh; recombinant A3A, ssDNA deaminase UDG fluorescence assay; inhibition, % at 20 µM; 1,400 compounds, 63% hits;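 active means inhibition reaching a set limit, 80% of the first screen's cutoff, at 20 µM in any replicate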
UDG ctr A3A: UDG inhibition in APOBEC3A counter-screen; UDG counterscreen, FAM/TAMRA uracil oligo fluorescence; inhibition, % at 20 µM; 1,000 tested, under 10 active; AID 504714; shares compounds with APOBEC3A inh; call rule not given here
Large screens that a line does not name were inactive (follow-up assays come after a bar, where shown).

C[C@H](NC(=O)OCc1ccccc1)C(=O)NC(Cc1ccccc1)P(=O)(Oc1ccccc1)Oc1ccccc1 (some centres not stated)	none (no result: APOBEC3A inh, FAS TE block, A3G deaminase)
O=C1NC(=O)C(=Cc2ccc(-c3ccc(F)cc3O)o2)C(=O)N1	GC-A act 57.3
CC[N+](C)(CC)CCCOC(=O)C(O)(c1ccccc1)C1CCCCC1 (configuration not stated)	APOBEC3A inh 50.3 | A3A conf 80.9 | UDG ctr A3A inactive
CN1/C(=C\C=C\C2=[N+](C)c3ccc4ccccc4c3C2(C)C)C(C)(C)c2ccccc21	none (no result: FAS TE block, GC-A act, GC-B act)
Cc1ccccc1N1C(=O)NC(=O)/C(=C\c2cnn(-c3ccccc3)c2)C1=O	GC-A act 44.9
COCCOC(=O)c1c(N)n(Cc2ccc(OC)cc2)c2nc3ccccc3nc12	GC-A act 47.3, GC-B act 46.9
CC(=O)c1c(C)n(CC2CCCO2)c2ccc(O)cc12 (configuration not stated)	none
CCCC(=O)N1c2ccc(Cl)cc2C(c2ccccc2)=NCC1C(=O)NC(C)(C)C (configuration not stated)	none (no result: APOBEC3A inh, FAS TE block, A3G deaminase)
Cc1cc(S(=O)(=O)NC(C)C)ccc1OCC(=O)N1CCN(Cc2ccc3c(c2)OCO3)CC1	none
CC[C@]12C=CCN3CCC4(c5cc(Br)c(OC)cc5N(C)C4[C@@](O)(C(=O)OC)[C@@H]1OC(C)=O)C32 (some centres not stated)	APOBEC3A inh 62.4 | A3A conf 69.9 | UDG ctr A3A inactive
CCCC[N+]12CCC(CC1)C(C(O)(c1ccccc1)c1ccccc1)C2 (configuration not stated)	APOBEC3A inh 41.1 | A3A conf 64.4 | UDG ctr A3A inactive
CC(C)NS(=O)(=O)c1ccc(OCC(=O)N2CCN(Cc3ccc4c(c3)OCO4)CC2)c(Cl)c1	FAS TE block 50.4
CC(=O)c1c(C)n(Cc2ccccc2Cl)c2ccc(O)cc12	GC-A act 83.3
C[C@H]1CC[C@H]2NCCN[C@H]2C1	APOBEC3A inh 62.0 | A3A conf inactive | UDG ctr A3A inactive
O=C(NC(CCC(O)CO)P(=O)(Oc1ccccc1)Oc1ccccc1)OCc1ccccc1 (configuration not stated)	none (no result: APOBEC3A inh, FAS TE block, A3G deaminase)
CCCCCCCCn1sccc1=O	GC-A act 49.2
O=P(OCCCl)(OCCCl)OCCCl	none (no result: APOBEC3A inh, FAS TE block, A3G deaminase)
C[N+]12CCC(CC1)C(=C(c1ccccc1)c1ccccc1)C2	APOBEC3A inh 74.8 | A3A conf 70.6 | UDG ctr A3A inactive
CCN1/C(=C/C=C/C2=[N+](CC)c3ccccc3C2(C)C)C(C)(C)c2ccccc21	GC-B act 42.7 (no result: APOBEC3A inh, A3G deaminase)
O=C1NC(=O)C(=Cc2ccc(Sc3ccccc3)o2)C(=O)N1	GC-A act 51.3, GC-B act 49.0
Cc1c(C(=O)Nc2ccccc2)c2cc(O)ccc2n1Cc1ccccc1	GC-A act 61.3
COc1cc(/C=C/c2nc3ccccc3c(=O)n2-c2ccc(O)cc2)ccc1O	GC-B act 35.4
COP(=O)(OC)C(C)NC(=O)OCc1ccccc1 (configuration not stated)	none (no result: APOBEC3A inh, FAS TE block, A3G deaminase)
CN1C(=O)C(=Cc2ccc(Sc3ccccc3)o2)C(=O)N(C)C1=O	GC-A act 46.3
CC[N+]12CCC(CC1)C(=C(c1ccccc1)c1ccccc1)C2	none
CC(NC(=O)OCc1ccccc1)[P+](=O)O (configuration not stated)	none (no result: APOBEC3A inh, FAS TE block, A3G deaminase)
CCOC(=O)c1c(N)n(Cc2ccc(OC)cc2)c2nc3ccccc3nc12	GC-A act 46.0, GC-B act 44.1 (no result: APOBEC3A inh, FAS TE block, A3G deaminase)
CCCCCCCCc1ccc(O)cc1	none
CCC[N+]12CCC(CC1)C(C(O)(c1ccccc1)c1ccccc1)C2 (configuration not stated)	none
O=C1NC(=O)C(=Cc2ccco2)C(=O)N1	none (no result: APOBEC3A inh, A3G deaminase)
COC(=O)c1c(C)n(Cc2ccco2)c2ccc(O)cc12	GC-A act 46.8
C=CCN1C(=O)/C(=C/c2ccc(Br)s2)C(=O)NC1=S	APOBEC3A inh 46.0 | A3A conf inactive
N#CCC[C@@H]1CC[C@]2(CCCN(Cc3ccccn3)C2)O1	none (no result: APOBEC3A inh, FAS TE block, A3G deaminase)
C=C1C(=O)C(C)=C2C(=O)N3Cc4[nH]c5ccccc5c4CC3(C(=O)OC)C12 (configuration not stated)	none (no result: APOBEC3A inh, FAS TE block, A3G deaminase)
C=CCN(CC#CCO)Cc1ccc(OC)cc1OC	none (no result: APOBEC3A inh, FAS TE block, A3G deaminase)
CCOC(=O)C(O)(c1cn(C)c2ccccc12)C(F)(F)F (configuration not stated)	none
CCOC(=O)CC[C@@H]1CC[C@]2(CCCN(Cc3cccnc3)C2)O1	none (no result: APOBEC3A inh, FAS TE block, A3G deaminase)
CNC(=O)OCc1n(C)cc[n+]1C	APOBEC3A inh 40.5 | A3A conf 81.5 | UDG ctr A3A inactive
CC(C)C(C(=O)NC(C)(C)C)N1C(=O)CN=C(c2ccccc2)c2ccccc21 (configuration not stated)	none (no result: APOBEC3A inh, FAS TE block, A3G deaminase)
C[C@]12CC[C@@H]3c4ccc(O)c(O)c4CC[C@H]3[C@@H]1CC[C@@H]2O	A3G deaminase 63.9
COC(=O)C1=C(C(=O)OC)SC2(S1)C(C(=O)OC)=C(C(=O)OC)Sc1c2ssc1=O	GC-A act 43.0, GC-B act 65.1 (no result: APOBEC3A inh, A3G deaminase)
CCOc1ccc(N=C2SCCCN2C)cc1	APOBEC3A inh 40.3 | A3A conf 65.7 | UDG ctr A3A inactive
CC(=O)c1ccc2c(c1)C1C(Cl)C(Sc3ccccc3[N+](=O)[O-])CC1C(c1ccccc1[N+](=O)[O-])N2 (configuration not stated)	GC-B act 74.8
COCCCn1c(N)c(C(=O)OCCOC)c2nc3ccccc3nc21	none
COC(=O)c1c(N)n(Cc2ccc(OC)cc2)c2nc3ccccc3nc12	GC-A act 47.9, GC-B act 43.0
COC(=O)C1=C[C@H]([C@@H](C)[C@H](OC)c2ccccc2Br)[C@@H]2[C@H]1c1ccccc1N2C	none (no result: APOBEC3A inh, FAS TE block, A3G deaminase)
CNC(=O)OCCc1nccn1C	none
CCN(CC)C(=O)Cn1cc(/C=C2\C(=O)NC(=O)N(c3ccccc3F)C2=O)c2ccccc21	GC-A act 43.7
COc1ccc([C@@H]2C[C@H]3[C@@H](CN2)CON3C)cc1	none (no result: APOBEC3A inh, FAS TE block, A3G deaminase)
CCOC(=O)C(O)(c1ccc(N=c2ccccn2C)cc1)C(F)(F)F (configuration not stated)	APOBEC3A inh 43.8 | A3A conf 32.1 | UDG ctr A3A inactive
COC(=O)C1CC(OC(C)=O)C(=O)[C@H]2C1(C)CC[C@H]1C(=O)OC(c3ccoc3)CC12C (some centres not stated)	none (no result: APOBEC3A inh, FAS TE block, A3G deaminase)
CCn1c(C)cc(/C=C2\C(=O)NC(=O)N(c3ccccc3C)C2=O)c1C	none
CN1C(=O)C(=Cc2ccc(Sc3ccccc3)o2)C(=O)N(C)C1=S	none
